Experimental data from a collection of fitness landscapes (doi:10.1038/s41467-024-54723-y).
Over roughly 18,000 sequences, “TetR repression strength (sort-seq, GFP reporter)” has its median near 0.23; the highest 2% begin near 0.68. Many of the other results were omitted from the sample, so the highest values are more common in it than they were.

Molecular target: TetR (class B, Tn10) (UniProt P04483)
Test: TetR repression strength (sort-seq, GFP reporter) (relative to tetO2 = 1); higher = stronger repression
Conditions: E. coli
Procedure, shortened: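 Escherichia coli SIG10-MAX cells carried a low-copy plasmid library in which eight operator positions were randomized between a constitutive promoter and sfGFP, and TetR was expressed constitutively. After 5 h of growth at 37 °C in LB with 50 µg/mL chloramphenicol, 10^6 cells were FACS-sorted into 13 fluorescence bins, and each bin was Illumina-sequenced. Repression strength was the top bin index plus one minus the read-weighted mean bin, divided by the value for the unaltered operator. Across three independent transformations, only library members with ≥30 reads in every replicate and a CV ≤0.5 were averaged.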

Chain of TetR (class B, Tn10) (P04483 whole entry): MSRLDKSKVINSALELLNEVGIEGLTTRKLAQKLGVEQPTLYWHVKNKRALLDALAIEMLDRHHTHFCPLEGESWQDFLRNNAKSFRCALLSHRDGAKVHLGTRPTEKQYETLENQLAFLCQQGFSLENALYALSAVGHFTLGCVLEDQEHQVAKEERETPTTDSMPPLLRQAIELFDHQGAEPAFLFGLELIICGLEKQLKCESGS

Row | Sequence | TetR repression strength
1 | TCCCGCTCAGTGACAGAGA | 0.715
2 | TCCCATGTAGTCCTGGAGA | 0.341
3 | TCCCAGCGAGTTACAGAGA | 0.238
4 | TCCCGGGCAGTACAAGAGA | 1.05
5 | TCCCTGGTAGTTAGTGAGA | 0.141
6 | TCCCTTGAAGTATCGGAGA | 0.146
7 | TCCCCAGCAGTGATAGAGA | 0.186
8 | TCCCTTTCAGTCGAGGAGA | 0.369
9 | TCCCAACTAGTAAATGAGA | 0.567
10 | TCCCTCGTAGTGAGTGAGA | 0.507
11 | TCCCTCGGAGTCTGCGAGA | 0.522
12 | TCCCGCTAAGTTAGGGAGA | 0.286
13 | TCCCTATGAGTGCTTGAGA | 0.335
14 | TCCCGATCAGTAGACGAGA | 0.237
15 | TCCCCACAAGTATCCGAGA | 0.296
16 | TCCCGTTCAGTGCTTGAGA | 0.367
17 | TCCCTTTCAGTGATAGAGA | 0.785
18 | TCCCCATCAGTGGTAGAGA | 0.417
19 | TCCCTGAGAGTTCGCGAGA | 0.0305
20 | TCCCGACAAGTAGCTGAGA | 0.187
21 | TCCCTATCAGTGATTGAGA | 0.939
22 | TCCCGATAAGTAGCTGAGA | 0.921

Row | Sequence | TetR repression strength
23 | TCCCGTAGAGTGTACGAGA | 0.175
24 | TCCCTCAGAGTTGGTGAGA | 1.2
25 | TCCCATGGAGTACTGGAGA | 0.0311
26 | TCCCTTCCAGTCATTGAGA | 0.225
27 | TCCCTATAAGTCGTAGAGA | 0.503
28 | TCCCTCGGAGTGTGCGAGA | 0.09
29 | TCCCAGCCAGTCGGGGAGA | 0.184
30 | TCCCCAAGAGTAGATGAGA | 0.739
31 | TCCCTATCAGTGCTAGAGA | 0.841
32 | TCCCTTTGAGTTTTTGAGA | 0.506
33 | TCCCGGTCAGTTCCTGAGA | 0.26
34 | TCCCAGGGAGTAGCGGAGA | 0.159
35 | TCCCTTGTAGTATGTGAGA | 0.133
36 | TCCCTCCTAGTGCGAGAGA | 0.151
37 | TCCCACTAAGTGATAGAGA | 0.427
38 | TCCCCTATAGTGGTGGAGA | 0.201
39 | TCCCCGAAAGTCGCGGAGA | 0.128
40 | TCCCCTTGAGTCTGAGAGA | 0.333
41 | TCCCGCGTAGTGGTGGAGA | 0.256
42 | TCCCAATGAGTTCAGGAGA | 0.243
43 | TCCCATTTAGTCTATGAGA | 0.279
44 | TCCCAGGGAGTTGACGAGA | 0.0614

Row | Sequence | TetR repression strength
45 | TCCCGAGCAGTGTGTGAGA | 0.222
46 | TCCCCGGCAGTCTGGGAGA | 0.271
47 | TCCCGAGAAGTCGCGGAGA | 0.0355
48 | TCCCCTTCAGTTACTGAGA | 0.28
49 | TCCCGGATAGTACTAGAGA | 0.291
50 | TCCCAGGAAGTCGTTGAGA | 0
51 | TCCCTTTTAGTGAATGAGA | 0.889
52 | TCCCGATAAGTTGCGGAGA | 0.185
53 | TCCCGGTTAGTTAGCGAGA | 0.363
54 | TCCCCCTGAGTAGGCGAGA | 0.179
55 | TCCCGGTGAGTGAACGAGA | 0.819
56 | TCCCTGCGAGTATTTGAGA | 0.391
57 | TCCCCTGCAGTGGCTGAGA | 0.205
58 | TCCCGTGGAGTGCACGAGA | 0.315
59 | TCCCCAGGAGTGGCTGAGA | 0.0764
60 | TCCCTATGAGTTGAAGAGA | 0.326
61 | TCCCATCGAGTACTGGAGA | 1.02
62 | TCCCGTTAAGTCGCGGAGA | 0.391
63 | TCCCTTCTAGTTGCTGAGA | 0.73
64 | TCCCCATGAGTTAGCGAGA | 0.188
65 | TCCCTAACAGTTACTGAGA | 0.297
